Assay [1] can be described thus: resazurin metabolic signal in HepG2 cells – cell-based, resazurin fluorescence, 24 h, PK04 Diversity Set, profiling panel (AID 1172). Note: test concentration not given here. Conditions: HepG2 viability, higher = more signal.
Assay [2] can be described thus: budding yeast growth changes without added modifier – OD600, strain BY4716, 24 h, basal condition, primary screen (AID 1173). Particulars: S. cerevisiae BY4716 growth, OD600, 24 h; higher = more signal, called active from +8 up or from −8 down.
A short description of assay [3]: viability profiling in MM1S myeloma cells – cell-based, resazurin fluorescence, basal, 24 h, PK04 Diversity Set, profiling panel (AID 1174).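 Note: MM1S multiple myeloma cell line; test concentration not given here.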 Conditions: higher = more signal, called active from +8 up or from −8 down.
Assay [4] has as its target Dihydroorotate dehydrogenase (quinone), mitochondrial (Plasmodium falciparum (isolate 3D7)) (UniProt Q08210). Put plainly: inhibition of P. falciparum DHODH – biochemical, C-terminal His tag, absorbance 600 nm, primary screen (AID 1175).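 Note: recombinant parasite enzyme with a five histidine tag at its C terminus; test concentration not given here.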 Particulars: PfDHODH enzyme, DCIP absorbance 600 nm; higher = more signal, called active from +8 up or from −8 down.
Assay [5] is described as follows: inhibition of PAO1 biofilm formation – strain PAO1, LB-PBS medium, absorbance 600 nm, primary screen (AID 1176). Note: test concentration not given here. Conditions: P. aeruginosa PAO1 growth/biofilm, A600, 12 h; higher = more signal.
A short description of assay [6]: growth modulation of vineyard yeast isolate – strain RM11-1a, OD600, basal, 24 h, primary screen (AID 1177).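 Note: cultures grown under basal conditions with no added stressor; test concentration not given here.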 Conditions: S. cerevisiae RM11-1a growth, OD600, 24 h; higher = more signal, called active from +8 up or from −8 down.
Assay [7] can be described thus: growth of efflux-deficient E. coli DRC39 – strain DRC39, OD650, 24 h, E. coli filamentation inducers, primary screen (AID 1178).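 Note: growth measured as culture turbidity by optical density at 650 nm; test concentration not given here.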 Particulars: E. coli DRC39 acrAB, higher = more signal, called active from +8 up or from −8 down.
Assay [8] can be described thus: growth of efflux-deficient E. coli DRC39 – strain DRC39, OD650, 48 h, E. coli filamentation inducers, primary screen (AID 1179).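 Note: screen aims at cell division blockers that make cells filament.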 Particulars: E. coli DRC39 delta-acrAB growth, higher = more signal, called active from +8 up or from −8 down.
Assay [9] can be described thus: viability profiling in RPMI8226 myeloma cells – cell-based, resazurin fluorescence, basal, 24 h, PK04 Diversity Set, profiling panel (AID 1180).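 Note: RPMI8826 multiple myeloma cell line at 5000 cells per well; test concentration not given here.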 Particulars: higher = more signal. For orientation: Resazurin is reduced to fluorescent resorufin, in cell work by metabolically active cells.
Assay [10] addresses E3 ubiquitin-protein ligase XIAP (Homo sapiens) (UniProt P98170). Put plainly: small molecules binding XIAP protein – biophysical, small-molecule microarray, fluorescence 635 nm, primary screen (AID 1181).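 Note: score merges 667 nm emission and signal to noise over triplicate slides.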 Particulars: higher = more signal.

This note sets out measurements from PubChem BioAssay.

The source made the active and inactive calls. Unless noted, the rule behind the calls is not given here.

E3 ubiquitin-protein ligase XIAP (Homo sapiens), sequence (P98170 whole entry, looked up): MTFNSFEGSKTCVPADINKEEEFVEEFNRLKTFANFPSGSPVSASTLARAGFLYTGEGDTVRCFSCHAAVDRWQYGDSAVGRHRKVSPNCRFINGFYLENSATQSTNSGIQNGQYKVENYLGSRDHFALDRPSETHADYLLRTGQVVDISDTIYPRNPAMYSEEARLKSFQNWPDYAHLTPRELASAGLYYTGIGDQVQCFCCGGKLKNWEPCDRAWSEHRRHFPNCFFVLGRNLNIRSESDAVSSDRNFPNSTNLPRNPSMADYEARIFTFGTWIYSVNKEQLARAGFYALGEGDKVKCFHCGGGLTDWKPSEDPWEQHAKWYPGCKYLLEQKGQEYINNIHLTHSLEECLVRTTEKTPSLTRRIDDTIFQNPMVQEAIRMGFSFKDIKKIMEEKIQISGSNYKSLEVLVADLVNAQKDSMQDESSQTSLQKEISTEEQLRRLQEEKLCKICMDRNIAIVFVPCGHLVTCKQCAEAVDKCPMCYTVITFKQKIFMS
Dihydroorotate dehydrogenase (quinone), mitochondrial (Plasmodium falciparum (isolate 3D7)), sequence (Q08210 whole entry, looked up): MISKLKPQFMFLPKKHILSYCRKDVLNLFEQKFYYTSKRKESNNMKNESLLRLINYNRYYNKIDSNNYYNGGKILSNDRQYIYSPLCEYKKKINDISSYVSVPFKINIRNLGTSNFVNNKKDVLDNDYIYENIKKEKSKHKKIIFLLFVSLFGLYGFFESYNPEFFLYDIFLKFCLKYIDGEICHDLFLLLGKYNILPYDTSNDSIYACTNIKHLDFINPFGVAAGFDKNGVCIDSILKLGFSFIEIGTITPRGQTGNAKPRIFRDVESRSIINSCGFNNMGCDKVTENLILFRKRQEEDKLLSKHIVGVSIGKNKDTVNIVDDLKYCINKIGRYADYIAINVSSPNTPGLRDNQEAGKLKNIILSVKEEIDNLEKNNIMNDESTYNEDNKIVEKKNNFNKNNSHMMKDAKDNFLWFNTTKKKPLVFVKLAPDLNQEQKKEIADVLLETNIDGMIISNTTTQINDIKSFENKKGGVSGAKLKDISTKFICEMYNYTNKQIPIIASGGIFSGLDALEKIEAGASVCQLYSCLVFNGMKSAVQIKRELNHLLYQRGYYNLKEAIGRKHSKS

As for `CCOC(=O)[C@H](Cc1ccccc1)NC(=O)CCC1CC(OC(=O)NCc2cccc3ccccc23)CC2(CCCC(COC(=O)NCc3ccc4c(c3)OCO4)O2)O1` (stereo not given in full), the z-score was -0.0973 in assay [1]; -0.552 (inactive) in [2]; -0.082 (inactive) in [3]; -0.373 (inactive) in assay [5]; -0.131 (inactive) in [6]; 1.56 (inactive) in assay [7]. In addition, the values for the z-score in assay [8] and in assay [9] were 1.41 (inactive) and 0.922, respectively. The composite z-score in [4] was -0.929 (inactive); in [10], -0.209.
As to `CCOC(=O)[C@H](CC(C)C)NC(=O)CCC1CC(OC(=O)NCCc2ccc(F)cc2)CC2(CCCC(COC(=O)NCc3cccc(C(F)(F)F)c3)O2)O1` (stereo not given in full), the z-score was 0.0989 in assay [1]; 0.924 (inactive) in assay [2]; 0.0492 (inactive) in assay [3]; 0.672 (inactive) in assay [5]; 0.924 (inactive) in [6]; 0.687 (inactive) in assay [7]. In addition, the z-score in assay [8] is 0.0609 (inactive); in [9] it was 0.15. For the same compound, the composite z-score was 0.324 (inactive) in assay [4] and -0.383 in assay [10].
`CON=C(C)CCN1CCCc2nc(C)c(C)cc21`: the z-score was -0.183 in assay [1]; -0.899 (inactive) in [2]; -0.136 (inactive) in [3]; 0.0981 (inactive) in assay [5]; -0.1 (inactive) in [6]; 0.213 (inactive) in assay [7]. Moreover, the z-score was -1.7 (inactive) in assay [8] and -0.22 in assay [9]. The composite z-score in [4] is -0.329 (inactive); in assay [10] it was 0.346.
As for `C[C@]12CCC3c4ccc(OCC5CO5)cc4CCC3C1CC[C@@H]2O` (stereo not given in full), the z-score in assay [1] was 0.689; in assay [2] it was -3.59 (inactive); in assay [3] it was 0.383 (inactive); in assay [5], 0.52 (inactive); in [6], 1.27 (inactive); in assay [7], -0.424 (inactive). For the same compound, the z-score in [8] is -0.431 (inactive); in [9], 1.68. The composite z-score in assay [4] was -0.187 (inactive); in assay [10] it was -0.148.
Consider `CC(=O)OC[C@H]1O[C@@H](ON=C(C)C)[C@H](OC(C)=O)[C@@H](OC(C)=O)[C@@H]1OC(C)=O`, for which the z-score in assay [1] was 0.199; in assay [2], 0.515 (inactive); in [3], -0.0437 (inactive); in assay [5] it was 0.569 (inactive); in assay [6] it was 0.0958 (inactive); in assay [7], -0.308 (inactive). The z-score in assay [8] is -2.31 (inactive); in [9], -0.0678. The composite z-score was -0.696 (inactive) in assay [4] and 0.0478 in assay [10].
As for `COc1ccc(COC(=O)NN=C2C[C@@H](O)[C@@H](O)[C@@H]3[C@@H]4C(=O)N(C5CCCCC5)C(=O)[C@@H]4CC[C@@H]23)cc1`, the z-score in [1] was -0.578; in [2], -1.29 (inactive); in assay [3], -0.489 (inactive); in assay [5], -0.118 (inactive); in assay [6], -0.286 (inactive); in assay [7], -0.697 (inactive). Further, the z-score in assay [8] is -0.437 (inactive); in assay [9], -0.481. The composite z-score in assay [4] was -1.39 (inactive); in assay [10] it was 0.0225.
With `CCOC(=O)[C@H](CC(C)C)NC(=O)CCC1CC(OC(=O)NCc2ccc3c(c2)OCO3)CC2(CCCC(COC(=O)NCCOC)O2)O1` (stereo not given in full), the z-score in assay [1] is 1.22; in [2], -0.383 (inactive); in [3], 0.982 (inactive); in assay [5] it was -0.516 (inactive); in [6], 0.418 (inactive); in [7], 0.214 (inactive). The z-score was -1.31 (inactive) in [8] and 0.912 in assay [9]. The results for the composite z-score in assay [4] and in [10] were -0.617 (inactive) and -0.0784, respectively.
Consider `CC(=O)OC[C@H]1O[C@H](CCON=C(C)CCN2CCCc3nc(C)c(C)cc32)C=C[C@@H]1OC(C)=O`, for which the z-score in [1] is 0.0171; in [2], 1.34 (inactive); in [3], -0.102 (inactive); in assay [5] it was 0.511 (inactive); in [6] it was 1.3 (inactive); in assay [7], 0.565 (inactive). Moreover, the z-score in [8] was 0.16 (inactive); in assay [9], -0.0643. Further, the composite z-score in [4] was 0.245 (inactive); in [10], -0.0878.
For `CCOC(=O)CCN1C(=O)[C@H]2[C@H]3[C@H](O)[C@H](O)CC(=NO[C@@H]4O[C@H](CO)[C@@H](O)[C@H](O)[C@H]4O)[C@H]3CC[C@H]2C1=O`, the z-score in assay [1] is -0.228; in [2], 0.87 (inactive); in [3], -0.433 (inactive); in assay [5], -0.483 (inactive); in assay [6], -0.402 (inactive); in assay [7] it was -0.739 (inactive). Further, the results for the z-score in [8] and in assay [9] were -0.0907 (inactive) and -0.162, respectively. In addition, the values for the composite z-score in [4] and in [10] were 0.29 (inactive) and 0.106, respectively.
Take `CCN1C(=O)[C@H]2[C@H]3[C@H](O)[C@H](O)CC(=NO[C@H](C)c4cn([C@H](CO)Cc5ccccc5)nn4)[C@@H]3CC[C@H]2C1=O`: the z-score in [1] was -0.948; in assay [2], 0.0722 (inactive); in [3], -1.37 (inactive); in [5], 0.359 (inactive); in [6], -0.141 (inactive); in [7], 1.44 (inactive). The z-score was 0.829 (inactive) in [8] and -1.46 in [9]. Besides, the composite z-score is -0.613 (inactive) in assay [4] and 0.0178 in assay [10].
For `CC(=O)OC[C@H]1O[C@H](CC=NO[C@@H](C)c2cc(-c3c(C)cc(C)cc3C)no2)C=C[C@@H]1OC(C)=O`, the z-score in [1] is -0.583; in assay [2], 0.493 (inactive); in [3], -0.523 (inactive); in [5], -1.17 (inactive); in assay [6], 0.142 (inactive); in [7], 0.165 (inactive). For the same compound, the z-score was 0.105 (inactive) in [8] and 0.138 in [9]. Also, the composite z-score in [4] was 0.272 (inactive); in [10] it was -0.126.
With `COC(=O)[C@H](C)NC(=O)CCC1CC(OC(=O)NCCc2ccc(F)cc2)CC2(CCCC(COC(=O)NCCOc3ccccc3)O2)O1` (stereo not given in full), the z-score in assay [1] was 0.0903; in assay [2], 0.338 (inactive); in [3], 0.177 (inactive); in assay [5], -0.0326 (inactive); in assay [6], 0.127 (inactive); in [7] it was 0.289 (inactive). In addition, the z-score in [8] was -0.451 (inactive); in assay [9], -0.0199. Moreover, the composite z-score is -0.361 (inactive) in [4] and -0.114 in [10].
On to `COc1ccc(-c2cnnc(CCCn3ccnc3-c3ccccc3)n2)cc1`, for which the z-score is -1.18 in [1]; -0.72 (inactive) in [2]; -0.891 (inactive) in assay [3]; 1.17 (inactive) in assay [5]; -0.252 (inactive) in assay [6]; -0.867 (inactive) in [7]. Moreover, the z-score was -0.634 (inactive) in assay [8] and -1.38 in [9]. Moreover, the composite z-score in assay [4] was 0.552 (inactive); in assay [10], -0.0143.
